# Screens from PubChem.
# HCV inhibitor: HCV inhibition | 3.4% of 340,000 active | Potency, µM (top dose mostly 41.8 µM), for the others: at the top dose activity change, negative = inhibition, most hits filed as inhibitors | Huh7.5.1 HCVcc-Cre infection, luciferase reporter, 44 h | AID 651820; active = well fitted inhibition curve with a large enough effect; inconclusive = small, poorly fitted or top-dose-only effect, or another doubt; inactive = no such curve, though single readings can be large or run the other way; also: potency is read from the fitted curve at half-maximal effect
#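 Compounds are dispensed onto cells plated 4 h earlier at 1,000 per well, with HCVcc-Cre virus (about 0.5 moi) added next. Following 44 h of culture, luminescent signal is measured for 15 sec after 15 min with substrate at room temperature.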
# Marburg entry inh: inhibitors of Marburg virus binding or cell entry; Marburg virus pseudotyped entry inhibition, cell reporter; Potency, µM (titrated, usually from 37.8 µM), inactives show top-dose activity change, negative = inhibition, hits mostly inhibitors; 1.8% of 300,000 active; calls by dose curve; tested in HEK293 cells; also: potency is read from the fitted curve at half-maximal effect
# FMDV antiviral: antivirals against foot and mouth disease virus. AID 1159524. Potency, µM (top dose mostly 57.9 µM), for inactives: at the highest dose activity change, negative = inhibition, most hits filed as inhibitors. 1.2% of 410,000 active. FMDV antiviral cell-based qHTS; calls by dose curve; tested in HEK293T cells; also: read-out not given here; potency is read from the fitted curve at half-maximal effect; nearly all actives have a fitted effect of over 45% in size
# LASV entry inh: Lassa virus entry inhibition | Potency, µM (doses to about 37.9 µM), without a hit: top-dose activity change, negative = inhibition, actives largely listed as inhibitors | Lassa virus pseudotype entry inhibition, cell reporter | 1.2% of 300,000 active; calls by dose curve; tested in HEK293 cells; also: potency is read from the fitted curve at half-maximal effect; nearly all actives have a fitted effect of over 50% in size
# HCMV inh: blocks human cytomegalovirus replication | activity change, negative = inhibition, % at 57.5 µM | 4.5% of 410,000 active | HFF cells, HCMV-luciferase reporter, 72 h; hits give low values; in the data active = activity change below about -60%; inconclusive = no clear call, values can overlap the other calls; inactive = above about -39%
#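 Screen run at 2 compound doses on HFFs infected with reporter HCMV, MOI 1 PFU/cell. Luciferase activity from cell lysates at 72 h post infection gave inhibition relative to buffer-only and Salinomycin wells.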
# Numbers without * were called inactive; ? = inconclusive; nt = no result given; [ ] = dose if it differs, or a comment. Shown are actives, neighbours in structure and some others; about 7.9% of the full set was active somewhere. % is scaled to controls: 0 for no effect and ±100 for the full control effect.
SMILES,HCV inhibitor,Marburg entry inh,FMDV antiviral,LASV entry inh,HCMV inh
COc1ccc(N(C(=O)c2ccccc2C)S(=O)(=O)c2ccc(C)cc2)cc1,nt,nt,2%,?,-20
CC(C)(Oc1ccc(Cl)cc1)C(=O)Nc1cccnc1,0%,-11%,-28%,10%,-22
CN(C)C(=O)c1ccc(-c2cc3c(Nc4ccc(OC(F)(F)F)cc4)nccc3n2C)cc1,nt,nt,nt,nt,-25
OCCNCc1c(OCc2ccc(Cl)cc2)ccc2ccccc12,11µM*,5.6µM*,-21%,?,-79*
COc1ccc(CNCc2ccc(C(F)(F)F)cc2)cc1OC,?,0%,0%,1%,-22
O=C1c2ccccc2C(c2nnnn2-c2ccc3c(c2)OCCO3)N1Cc1cccs1 (stereo not drawn),nt,nt,2%,nt,-11
COc1ccc(N2CCN(c3ncnc4c3nc3n4CCCCC3)CC2)cc1,nt,nt,11µM*,-12%[46.1 µM],-27
O=C(NCc1cccc(Cl)c1)O[C@H]1CC[C@@]23CCCN2C(=O)CCC[C@H]3[C@H]1Cc1ccccc1,nt,nt,nt,nt,0
CC(C)COc1ccc(C(=O)Nc2cc3nn(-c4ccccc4)nc3cc2Cl)cc1,nt,4%[46.1 µM],6%,28%[46.1 µM],26
C[C@@H](C(=O)NCc1ccccc1)[C@@H]1C[C@@]1(C)[C@@H](NC(=O)OCc1ccccc1)c1ccccc1,?,-62%,-5%,7.3µM*,-30
CCN(CC)CCNc1ncnc2c1sc1nc(N3CCOCC3)c3c(c12)CC(C)(C)SC3,11%,-8%,0%,4%,-37
COc1cc2cc(C(=O)N3CC(COS(C)(=O)=O)c4ccc(O)cc43)[nH]c2c(OC)c1OC (stereo not drawn),?,?,6.3µM*,?,nt
CC1(C(=O)O)CCC(C(N)=O)C1(C)C (stereo not drawn),22%,15%[46.1 µM],-11%,19%,-25
Cc1ccc(N=CC2=C(O)CC(c3ccccc3Cl)CC2=O)cc1 (stereo not drawn),14%,nt,17%,nt,45
Cc1c(Cl)cccc1N=Cc1ccc([N+](=O)[O-])s1,-29%,?,0%,?,-108*
CCN1CCN(CCCNC(=O)c2cc3c(s2)-c2c(C)cccc2OC3)CC1,nt,10µM*,0%,nt,-2
Cc1cc2cc3c(cc2nc1SCC(=O)N1c2ccccc2CC1C)OCO3 (stereo not drawn),4µM*,?,0%,?,-39
Cc1ccc(-c2nc(Nc3ccc(O)cc3)c3ccccc3n2)cc1,7.1µM*,?,35%,?,36
COc1cc(C(C)=O)ccc1OCC(=O)Nc1ccc(C)c(S(=O)(=O)N2CCCCCC2)c1,4µM*,nt,?,nt,0
CCOc1ccc(CCN2C(=S)N([C@@H](Cc3ccccc3)CN3CCC[C@@H]3CN3C(=S)NC[C@@H]3Cc3ccc(O)cc3)C[C@@H]2CC(C)C)cc1,nt,nt,-19%,nt,1
CC(O)/C=C/c1ccc2ccccc2n1 (stereo not drawn),11µM*,?,-2%,?,?
COc1ccc(C2CC(O)(c3ccccc3)Oc3cc(OC)ccc32)cc1 (stereo not drawn),4.5µM*,nt,6%,nt,-10
CCc1ccc(NC(=O)CSc2nc3c(sc4ccccc43)c(=O)n2CCCOC)cc1,nt,nt,-4%,1%[46.1 µM],10
S=C(Nc1ccccn1)Nc1ccccc1Cl,?,9%[46.1 µM],41%,-12%,-83*
CCC(=O)N/C(N)=N/c1nc(C)c2cc(C)c(C)cc2n1,?,0%[46.1 µM],-15%,-8%,-8
SMILES,HCV inhibitor,Marburg entry inh,FMDV antiviral,LASV entry inh,HCMV inh
COc1ccc(S(=O)(=O)N(Cc2ccco2)Cc2cc3ccccc3[nH]c2=O)cc1,14µM*,?,?,?,-24
COc1ccc2c3c(n(C)c2c1)[C@H](CO)N(C(=O)c1ccccn1)CC31CCN(C(=O)Cc2ccccc2)CC1,nt,nt,nt,nt,6
COCCN(Cc1ccccc1)C(=O)c1cccc(S(=O)(=O)N2CCCc3ccccc32)c1,10µM*,nt,6%,nt,?
Cc1ccc(S(=O)(=O)/N=C(\N)Nc2nc(C)c3cc(C)ccc3n2)cc1,?,-9%,9%,?,14
CC(C)c1ccc(Nc2cc3[nH]c(-c4cccc(F)c4)cc3cn2)cc1,nt,nt,nt,nt,-5
Cc1ccc(C(=O)CCNc2ccc(Br)cc2)o1,-21%,28%,21%,6%,2
C=CCN(CC=C)CCOc1cccc2ccccc12,2%,?,-19%,3%,7
CC1(C)CC(=O)c2c(S(C)(=O)=O)sc(Br)c2C1,12%,nt,-25%,nt,-60*
Cn1cc(-c2nc3cnc(Oc4ccccc4)nc3n(CCC#N)c2=O)c2ccccc21,nt,nt,5%,nt,nt
CC1=CC(C)(C)Nc2ccc(OC(=O)C(Cc3ccccc3)N3C(=O)c4ccccc4C3=O)cc21 (stereo not drawn),19%,14%[46.1 µM],0%,5µM*,?
